From PubChem BioAssay (Tox21)
Results filed as inconclusive are left out. Calls of active or inactive are those of the source. Unless noted, the call rests on the fitted dose curve; in most records, active means well fitted curve in the direction sought with a large enough effect in the repeat runs; inconclusive means weak or mixed curves; inactive means no such curve, though single readings can be large; an effect the other way counts as inactive or inconclusive.

Experiments:
[1] = A CellTox Green Cytotoxicity Assay to monitor cytotoxicity in HepG2 cells - 8 hour (AID 1224890); further: nearly all actives have a fitted effect of over 45% in size
How it was run: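 Nonlytic assay: viable cells exclude the dye, so fluorescence scales with cell death. HepG2 at 600 cells/well, compounds added after 5 h, signal read across 40 h.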

[2] = qHTS assay to identify small molecule antagonists of the estrogen receptor alpha (ER-alpha) signaling pathway using the BG1 cell line in the presence of 0.1 nM 17-beta-estradiol - cell viability counter screen (AID 1259241); further: nearly all actives have a fitted effect of over 40% in size; further: potency means the concentration at half of the fitted maximal effect
How it was run: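 Estradiol-stimulated (0.1 nM) VM7Luc4E2 cells exposed to compounds 22 hr; viability measured by fluorescence of cleaved CellTiter-Fluor substrate after 30 min.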

[3] = qHTS assay to identify small molecule antagonists of the androgen receptor (AR) signaling pathway using the MDA cell line in the presence of 0.5 nM R1881 - cell viability counter screen (AID 1259242); further: nearly all actives have a fitted effect of over 45% in size
How it was run: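 R1881 at 0.5 nM final stimulated MDA-kb2 cells during 16 hr compound treatment at 37C. Cytotoxicity read: CellTiter-Fluor fluorescence after 30 min.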

[4] = molecular target: Androgen receptor (Homo sapiens) (UniProt P10275); experiment: qHTS assay to identify small molecule antagonists of the androgen receptor (AR) signaling pathway using the MDA cell line in the presence of 0.5 nM R1881 (AID 1259243); further: nearly all actives have a fitted effect of over 50% in size
How it was run: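 We exposed MDA-kb2 cells to compounds under 0.5 nM R1881 stimulation for 16 hr at 37C and quantified MMTV-driven luciferase by luminescence.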

[5] = molecular target: Estrogen receptor (Homo sapiens) (UniProt P03372); experiment: qHTS assay to identify small molecule antagonists of the estrogen receptor alpha (ER-alpha) signaling pathway using the BG1 cell line in the presence of 0.1 nM 17-beta-estradiol (AID 1259244); further: nearly all actives have a fitted effect of over 50% in size; further: potency means the concentration at half of the fitted maximal effect
How it was run: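 VM7Luc4E2; 4xERE-luciferase; 0.1 nM E2 final; 22 h co-incubation, 37C; ONE-Glo luminescence after 30 min at room temperature.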

[6] = qHTS assay to identify small molecule HDAC inhibitors (AID 1259364);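 further: wild-type HCT-116 cells with endogenous class I/II HDAC activity; top concentration of the series differs between compounds; nearly all actives have a fitted effect of over 45% in size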
How it was run: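 Relative class I and II HDAC activity is taken from the luminogenic signal in HCT-116 cells, with compound exposure 2 hr and reagent development 30 min at room temperature.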

[7] = qHTS assay to identify small molecule HDAC inhibitors - cell viability counter screen (AID 1259365); further: series mostly up to about 92 µM; nearly all actives have a fitted effect of over 50% in size
How it was run: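 After overnight seeding at 1,500 cells per well, wild-type HCT-116 cultures took up compounds in DMSO for 2hr at 37 C. Viable cell content came from luminescence with CellTiter-Glo.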

[8] = qHTS assay to identify small molecule agonists of the sonic hedgehog signaling (Shh) pathway - cell viability counter screen (AID 1259366); further: nearly all actives have a fitted effect of over 50% in size
How it was run: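 Same-well cytotoxicity read. Gli1-Luc reporter 3T3 cells; compounds 24hr, 37C/5% CO2; CellTiter-Fluor fluorescence.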

[9] = qHTS assay to identify small molecule agonists of the sonic hedgehog signaling (Shh) pathway (AID 1259368; calls by dose curve;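 further: NIH/3T3-derived 3T3Gli1-Luc cells carrying a stable Gli1-driven firefly luciferase reporter; series mostly up to about 92 µM; nearly all actives have a fitted effect of over 15% in size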)
How it was run: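 Mouse fibroblast (NIH/3T3) reporter cells with stably integrated Gli1-Luc were treated 24 hr with compound; firefly luciferase luminescence served as the read-out.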

[10] = qHTS assay to identify small molecule antagonists of the sonic hedgehog signaling (Shh) pathway (AID 1259369; calls by dose curve; further: nearly all actives have a fitted effect of over 45% in size; further: potency means the concentration at half of the fitted maximal effect)
How it was run: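 Conditioned medium drives Shh signalling in 3T3Gli1-Luc cells; compounds in DMSO co-applied, 24hr at 37 C, then luciferase luminescence.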

[11] = molecular target: Estrogen receptor beta (Homo sapiens) (UniProt Q92731); experiment: qHTS assay to identify small molecule antagonists of the estrogen receptor beta (ER-beta) signaling pathway (AID 1259378; active means well fitted inhibition curve with a large enough effect in the signal ratio in the repeat runs, not every such curve was filed as active; the % refers to the signal ratio)
How it was run: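 ER-beta-UAS-bla HEK293T cells in 2% charcoal-stripped FBS medium treated with compound plus 1nM final 17-beta-estradiol for 16 hr at 37C. Beta-lactamase reporter read by FRET substrate fluorescence after 2 hours at room temperature.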

[12] = qHTS assay to identify small molecule agonists of the androgen receptor (AR) signaling pathway in the presence of an antagonist - cell viability counter screen (AID 1259379);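 further: MDA-kb2 human breast cancer cells carrying an MMTV luciferase reporter; series mostly up to about 92 µM; nearly all actives have a fitted effect of over 25% in size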
How it was run: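 A CellTiter-Fluor read-out measured viability of MDA-kb2 reporter cells (MMTV promoter with AR and GR response elements). Treatment: nilutamide 3.0uM final with compounds at 15 concentrations, 16 hr, 37C, 0% CO2.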

[13] = molecular target: Androgen receptor (Homo sapiens) (UniProt P10275); experiment: qHTS assay to identify small molecule agonists of the androgen receptor (AR) signaling pathway in the presence of an antagonist (AID 1259381; calls by dose curve; further: nearly all actives have a fitted effect of over 15% in size; further: potency means the concentration at half of the fitted maximal effect)
How it was run: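 Using human MDA-kb2 cells with an MMTV promoter–luciferase construct (AR and GR response elements), agonist activity is scored under 3.0uM nilutamide (final) co-treatment; 16hr incubation, 37C, luminescence readout via ONE-Glo.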

[14] = qHTS assay to identify small molecule antagonists of the estrogen receptor beta (ER-beta) signaling pathway - cell viability counter screen (AID 1259382); further: series mostly up to about 92 µM; nearly all actives have a fitted effect of over 55% in size
How it was run: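 Agonist-stimulated (1nM E2) ER-beta-UAS-bla HEK293T cells are incubated with library compounds for 16 hr at 37C. Cell viability is then assessed in the reporter-assay wells by adding CellTiter-Glo and reading luminescence after 30 min.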

[15] = molecular target: Estrogen receptor (Homo sapiens) (UniProt P03372); experiment: qHTS assay to identify small molecule agonists of the estrogen receptor alpha (ER-alpha) signaling pathway in the presence of an antagonist (AID 1259383; calls by dose curve; further: top concentration of the series differs between compounds; nearly all actives have a fitted effect of over 15% in size)
How it was run: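 Using VM7Luc4E2 cells seeded 24hr before treatment, antagonist ICI-182,780 (10.0nM final) was added, followed by compounds at 15 concentrations. Plates incubated 22hr; ONE-Glo luminescence quantified reporter activity.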

[16] = qHTS assay to identify small molecule agonists or antagonists of the thyroid stimulating hormone receptor (TSHR) signaling pathway - wild type cell line counter screen (AID 1259384; calls by dose curve)
How it was run: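 Wild-type Hek293 cells, 800/well, 18 h at 37C, then compound with Ro20-1724 for 30 min RT. cAMP by HTRF (cAMP-d2/anti-cAMP cryptate), 1 h RT, fluorescence read. 15 concentrations, triplicates.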

[17] = qHTS assay to identify small molecule phospholipidosis (PLD) inducers (AID 1259344; active means well fitted curve in the direction sought with a large enough effect; an effect the other way counts as inactive or inconclusive)
How it was run: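 Quantitative HTS in HepG2: compound plus LipidTOX Red dye for 24 h, paraformaldehyde fixation with Hoechst 33342, widefield high-content imaging; amiodarone as positive and DMSO as negative control.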

[18] = qHTS assay to identify small molecule antagonists of the sonic hedgehog signaling (Shh) pathway - cell viability counter screen (AID 1259367); further: nearly all actives have a fitted effect of over 55% in size
How it was run: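 Seed 3T3 Gli1-Luc cells at 2,000 per well; incubate 4 hr; add compound in DMSO, then conditioned medium; incubate at 37C with 5% CO2; add CellTiter-Fluor after 23 hr; read fluorescence 1 hr later.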

[19] = qHTS assay to identify small molecule agonists of the estrogen receptor beta (ER-beta) signaling pathway - cell viability counter screen (AID 1259380); further: nearly all actives have a fitted effect of over 30% in size; further: potency means the concentration at half of the fitted maximal effect
How it was run: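 Cells used were ER-beta-UAS-bla HEK293T in medium with 2% charcoal-stripped FBS. They were treated for 16 hr at 37C. Viability came from CellTiter-Glo luminescence.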

[20] = molecular target: Estrogen receptor beta (Homo sapiens) (UniProt Q92731); experiment: qHTS assay to identify small molecule agonists of the estrogen receptor beta (ER-beta) signaling pathway (AID 1259377; active means well fitted activation curve with a large enough effect in the signal ratio in the repeat runs, not every such curve was filed as active; the % refers to the signal ratio)
How it was run: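 Read-out: beta-lactamase FRET fluorescence. Cell line: ER-beta-UAS-bla HEK293T in 2% charcoal-stripped FBS. Exposure: 16 hr at 37C. Substrate step: 2 h at room temperature.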

Measured: Potency

Chain of Androgen receptor (Homo sapiens) (P10275 whole entry, looked up): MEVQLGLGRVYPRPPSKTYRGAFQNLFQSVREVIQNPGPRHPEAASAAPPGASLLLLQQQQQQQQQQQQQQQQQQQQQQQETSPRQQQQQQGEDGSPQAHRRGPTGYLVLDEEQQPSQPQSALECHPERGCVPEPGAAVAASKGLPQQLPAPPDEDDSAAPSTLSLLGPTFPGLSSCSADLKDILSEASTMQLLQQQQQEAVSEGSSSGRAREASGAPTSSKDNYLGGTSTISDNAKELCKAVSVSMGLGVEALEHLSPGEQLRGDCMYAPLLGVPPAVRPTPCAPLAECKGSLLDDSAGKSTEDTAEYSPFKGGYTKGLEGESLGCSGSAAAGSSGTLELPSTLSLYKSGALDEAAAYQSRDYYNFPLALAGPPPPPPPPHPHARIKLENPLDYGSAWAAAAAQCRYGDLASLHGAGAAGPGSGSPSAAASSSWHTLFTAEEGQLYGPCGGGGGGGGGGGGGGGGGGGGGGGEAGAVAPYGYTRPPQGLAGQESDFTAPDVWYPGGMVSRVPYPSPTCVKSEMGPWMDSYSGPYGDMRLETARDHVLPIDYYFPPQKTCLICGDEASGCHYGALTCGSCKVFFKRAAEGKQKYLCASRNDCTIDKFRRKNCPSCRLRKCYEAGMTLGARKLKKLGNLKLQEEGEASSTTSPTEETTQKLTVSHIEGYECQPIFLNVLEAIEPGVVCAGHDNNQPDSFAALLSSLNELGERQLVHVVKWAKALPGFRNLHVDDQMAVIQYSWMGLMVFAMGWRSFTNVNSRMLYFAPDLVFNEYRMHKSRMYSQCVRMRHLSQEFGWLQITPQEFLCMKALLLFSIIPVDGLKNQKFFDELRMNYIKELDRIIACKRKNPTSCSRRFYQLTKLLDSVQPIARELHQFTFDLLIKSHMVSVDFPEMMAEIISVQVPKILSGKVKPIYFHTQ
Chain of Estrogen receptor beta (Homo sapiens) (Q92731 whole entry, looked up): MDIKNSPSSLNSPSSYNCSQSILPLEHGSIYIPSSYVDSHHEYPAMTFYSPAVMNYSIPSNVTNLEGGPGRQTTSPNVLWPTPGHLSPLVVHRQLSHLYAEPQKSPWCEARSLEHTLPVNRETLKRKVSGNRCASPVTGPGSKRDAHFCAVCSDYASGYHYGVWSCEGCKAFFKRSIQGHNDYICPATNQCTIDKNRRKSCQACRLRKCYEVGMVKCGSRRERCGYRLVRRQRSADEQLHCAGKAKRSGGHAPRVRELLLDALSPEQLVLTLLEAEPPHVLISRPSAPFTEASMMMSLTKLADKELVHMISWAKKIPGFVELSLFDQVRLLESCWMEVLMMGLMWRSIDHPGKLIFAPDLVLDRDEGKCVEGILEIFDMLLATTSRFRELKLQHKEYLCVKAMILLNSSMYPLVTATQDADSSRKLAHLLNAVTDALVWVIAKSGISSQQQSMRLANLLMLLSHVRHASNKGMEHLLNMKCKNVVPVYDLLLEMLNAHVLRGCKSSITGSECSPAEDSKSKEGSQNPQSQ
Chain of Estrogen receptor (Homo sapiens) (P03372 whole entry, looked up): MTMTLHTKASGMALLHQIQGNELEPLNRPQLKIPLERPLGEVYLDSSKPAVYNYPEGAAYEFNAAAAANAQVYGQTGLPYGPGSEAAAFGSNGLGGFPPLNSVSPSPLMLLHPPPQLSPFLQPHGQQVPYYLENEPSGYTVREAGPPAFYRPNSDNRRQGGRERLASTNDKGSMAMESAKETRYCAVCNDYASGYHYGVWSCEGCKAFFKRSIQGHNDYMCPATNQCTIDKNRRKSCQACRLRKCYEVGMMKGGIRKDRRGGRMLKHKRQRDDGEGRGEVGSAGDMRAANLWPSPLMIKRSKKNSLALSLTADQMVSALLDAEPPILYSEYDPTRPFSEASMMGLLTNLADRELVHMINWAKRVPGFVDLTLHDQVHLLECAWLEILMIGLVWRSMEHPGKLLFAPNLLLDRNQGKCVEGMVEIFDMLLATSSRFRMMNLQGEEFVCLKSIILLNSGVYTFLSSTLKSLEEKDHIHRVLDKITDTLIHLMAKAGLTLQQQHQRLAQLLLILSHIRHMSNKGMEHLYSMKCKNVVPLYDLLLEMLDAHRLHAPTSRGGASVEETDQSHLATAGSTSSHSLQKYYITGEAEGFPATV

COC(=O)CC(C(C)=O)C(=O)OC (stereo unspecified)
inactive: [1] | [2] | [3] | [4] | [5] | [6] | [7] | [8] | [9] | [10] | [11] | [12] | [13] | [14] | [15] | [16]

CNc1c2c(nn1C)CCCC2
inactive: [1] | [2] | [3] | [5] | [17] | [6] | [7] | [8] | [18] | [9] | [10] | [11] | [12] | [19] | [14] | [15] | [16]

CN=C(N)NC(=O)Nc1c(C)cccc1C
inactive: [1] | [2] | [3] | [5] | [17] | [6] | [7] | [8] | [18] | [9] | [10] | [12] | [19] | [14] | [15] | [16]

CCOC(=O)c1c(N)sc2c1CCN(Cc1ccccc1)C2
inactive: [1] | [2] | [3] | [17] | [6] | [7] | [8] | [9] | [12] | [14] | [15] | [16]
active: [5] 29.8 µM | [10] 10.6 µM

Oc1cccc2[nH]ccc12
inactive: [1] | [2] | [3] | [4] | [5] | [6] | [7] | [18] | [9] | [10] | [20] | [12] | [19] | [13] | [14] | [15] | [16]

Nc1cccc2c(N)cccc12
inactive: [1] | [3] | [4] | [17] | [6] | [7] | [9] | [12] | [15]
active: [2] 27.3 µM | [5] 20.5 µM | [10] 5.45 µM | [19] 4.86 µM | [13] 54.5 µM

CCC(C)(C)C(=O)O
inactive: [1] | [2] | [3] | [4] | [5] | [6] | [7] | [8] | [18] | [9] | [10] | [12] | [19] | [13] | [14] | [15] | [16]

O=C(O)CO
inactive: [1] | [2] | [3] | [5] | [6] | [7] | [8] | [18] | [9] | [10] | [20] | [11] | [12] | [19] | [14] | [15] | [16]

CCCCC(CC)COS(=O)(=O)O (stereo unspecified)
inactive: [1] | [2] | [3] | [5] | [17] | [6] | [7] | [18] | [9] | [10] | [12] | [19] | [15] | [16]

CC12CC3CC(C)(C1)CC(N)(C3)C2
active: [10] 16.8 µM
inactive: [1] | [2] | [3] | [5] | [17] | [6] | [7] | [18] | [9] | [20] | [11] | [12] | [19] | [14] | [15] | [16]

CC(C)OC(=O)c1ccccc1C(=O)OC(C)C
inactive: [1] | [2] | [3] | [5] | [6] | [7] | [8] | [18] | [9] | [10] | [12] | [19] | [14] | [15] | [16]

CC(C)(C(=O)c1cccnc1)c1cccnc1
inactive: [1] | [2] | [3] | [5] | [17] | [6] | [7] | [9] | [12] | [19] | [14] | [15] | [16]

CCOC(=O)C(C)O (stereo unspecified)
inactive: [1] | [2] | [3] | [5] | [6] | [7] | [8] | [18] | [9] | [10] | [20] | [11] | [12] | [19] | [14] | [15]

COc1ccc(CCN(C)CCCN2CCc3cc(OC)c(OC)cc3CC2=O)cc1OC
inactive: [1] | [2] | [3] | [5] | [17] | [6] | [7] | [18] | [9] | [12] | [19] | [14] | [15]

O=C1NC(=O)c2cccc3cccc1c23
inactive: [1] | [2] | [3] | [5] | [6] | [7] | [8] | [18] | [9] | [10] | [20] | [11] | [12] | [15] | [16]

Cc1ccc(N(CC2=NCCN2)c2cccc(O)c2)cc1
inactive: [1] | [2] | [3] | [5] | [17] | [6] | [7] | [9] | [11] | [12] | [19] | [14] | [15] | [16]

Nc1nc2ccc(OC(F)(F)F)cc2s1
inactive: [1] | [2] | [3] | [5] | [17] | [7] | [8] | [18] | [9] | [10] | [20] | [11] | [12] | [19] | [14] | [16]
